Assay [1] can be described thus: antimalarial activity against Dd2 strain (AID 2302;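 active = growth inhibition above 50% at the single 2 µM test dose, taken to imply half-maximal potency below 2 µM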;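 also: 0% = DMSO untreated growth and 100% = chloroquine plus artemisinin killed control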). To be noted: P. falciparum Dd2 in RBCs, LDH growth readout, 72 h; at 2 µM; hits give high values.
Assay [2] in a line: HepG2 cytotoxicity, primary screen, cytotoxicity control for P. falciparum antimalarial project, cell-based, ATP luminescence (AID 2303;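 active = inhibition above 50%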;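 also: 0% = DMSO wells and 100% = digitonin-killed cells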). Particulars: HepG2 viability, 24-48 h, at 10 µM, hits give high values.
Assay [3] deals with L-lactate dehydrogenase (Plasmodium falciparum (isolate CDC / Honduras)) (UniProt Q27743). The assay is described as follows: PfLDH activity inhibition – cell lysate, 3D7 strain, counter-screen for P. falciparum growth inhibition project (AID 2304).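 Also: 0% = vehicle and 100% = reference inhibitor.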 Particulars: P. falciparum 3D7 crude extract, LDH APAD/NBT absorbance; at 2 µM; hits give high values. (A counterscreen serves to expose hits that act by an unwanted route or on another target.)
Chain of L-lactate dehydrogenase (Plasmodium falciparum (isolate CDC / Honduras)) (Q27743 whole entry, looked up): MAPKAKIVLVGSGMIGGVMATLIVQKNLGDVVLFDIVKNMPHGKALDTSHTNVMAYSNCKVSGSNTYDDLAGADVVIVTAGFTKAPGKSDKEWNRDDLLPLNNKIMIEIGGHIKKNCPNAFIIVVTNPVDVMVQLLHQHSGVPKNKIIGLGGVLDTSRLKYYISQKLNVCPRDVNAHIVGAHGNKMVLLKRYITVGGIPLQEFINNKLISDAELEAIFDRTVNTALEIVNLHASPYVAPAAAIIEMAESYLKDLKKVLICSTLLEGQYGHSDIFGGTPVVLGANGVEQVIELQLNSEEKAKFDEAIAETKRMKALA

Assay [4] can be described thus: inhibition of 3D7 malaria parasite growth – strain 3D7 (AID 2306).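 Also: 0% = DMSO wells and 100% = chloroquine plus artemisinin control wells.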 To be noted: P. falciparum 3D7 erythrocytic growth, LDH absorbance, 72 h; at 2 µM; hits give high values.
Assay [5] deals with Calcium-dependent protein kinase 1 (Plasmodium falciparum (isolate 3D7)) (UniProt P62344). In words: PfCDPK1 kinase inhibitors, biochemical, TCAMS library (AID 1159585; cut-off not given, nearly all actives have IC50 up to about 0.98 µM;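 also: inhibitors leave more ATP so luminescence rises with inhibition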). To be noted: recombinant PfCDPK1, Kinase-Glo ATP depletion luminescence. For orientation: Kinase-Glo measures the ATP left after a reaction by luminescence.
Chain of Calcium-dependent protein kinase 1 (Plasmodium falciparum (isolate 3D7)) (P62344 whole entry, looked up): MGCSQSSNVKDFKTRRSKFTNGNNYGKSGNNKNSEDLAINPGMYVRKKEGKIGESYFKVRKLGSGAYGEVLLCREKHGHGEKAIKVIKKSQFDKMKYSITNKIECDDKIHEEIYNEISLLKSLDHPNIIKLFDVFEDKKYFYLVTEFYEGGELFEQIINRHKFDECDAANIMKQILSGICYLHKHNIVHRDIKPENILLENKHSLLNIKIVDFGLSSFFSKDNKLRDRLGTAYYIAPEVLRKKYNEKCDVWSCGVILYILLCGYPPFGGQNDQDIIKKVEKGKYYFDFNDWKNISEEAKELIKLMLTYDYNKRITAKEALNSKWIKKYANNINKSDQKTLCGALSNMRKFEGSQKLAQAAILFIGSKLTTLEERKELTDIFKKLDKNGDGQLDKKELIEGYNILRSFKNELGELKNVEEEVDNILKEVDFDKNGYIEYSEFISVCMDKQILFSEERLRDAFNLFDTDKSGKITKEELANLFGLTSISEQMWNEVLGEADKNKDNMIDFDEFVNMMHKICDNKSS
Assay [6] concerns the target Plasmodium falciparum protein kinase 6 (PK6, PF3D7_1337100) (UniProt Q8IDW1). In words: PfPK6 kinase inhibitors, biochemical, TCAMS library (AID 1159586). Particulars: recombinant PfPK6, Kinase-Glo ATP depletion luminescence.
Assay [7] deals with Protein kinase 7 (PK7), Plasmodium falciparum 3D7 (PF3D7_0213400) (UniProt Q7YTF7). The assay is described as follows: inhibition of Plasmodium PK7 catalytic activity – biochemical, TCAMS antimalarial set, Kinase-Glo luminescence (AID 1159587). To be noted: recombinant PfPK7, Kinase-Glo ATP depletion luminescence.
Chain of Protein kinase 7 (PK7), Plasmodium falciparum 3D7 (PF3D7_0213400) (Q7YTF7 1-343): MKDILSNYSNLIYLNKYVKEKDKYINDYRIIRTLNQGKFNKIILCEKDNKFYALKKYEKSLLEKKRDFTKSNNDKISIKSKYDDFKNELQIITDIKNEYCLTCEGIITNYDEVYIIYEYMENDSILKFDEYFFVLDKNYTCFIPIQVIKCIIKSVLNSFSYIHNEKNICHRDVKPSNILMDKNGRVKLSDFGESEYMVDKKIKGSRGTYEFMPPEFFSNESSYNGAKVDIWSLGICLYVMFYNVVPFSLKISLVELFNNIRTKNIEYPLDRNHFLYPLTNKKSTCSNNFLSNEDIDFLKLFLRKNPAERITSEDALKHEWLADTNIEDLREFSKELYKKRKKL
In assay [8] the target is Calcium-dependent protein kinase 4 (Plasmodium falciparum (isolate 3D7)) (UniProt Q8IBS5). The assay is described as follows: PfCDPK4 kinase inhibitors, biochemical, TCAMS library (AID 1159588; cut-off not given, nearly all actives have IC50 up to about 0.91 µM). Particulars: recombinant PfCDPK4, Kinase-Glo ATP depletion luminescence.
Chain of Calcium-dependent protein kinase 4 (Plasmodium falciparum (isolate 3D7)) (Q8IBS5 whole entry, looked up): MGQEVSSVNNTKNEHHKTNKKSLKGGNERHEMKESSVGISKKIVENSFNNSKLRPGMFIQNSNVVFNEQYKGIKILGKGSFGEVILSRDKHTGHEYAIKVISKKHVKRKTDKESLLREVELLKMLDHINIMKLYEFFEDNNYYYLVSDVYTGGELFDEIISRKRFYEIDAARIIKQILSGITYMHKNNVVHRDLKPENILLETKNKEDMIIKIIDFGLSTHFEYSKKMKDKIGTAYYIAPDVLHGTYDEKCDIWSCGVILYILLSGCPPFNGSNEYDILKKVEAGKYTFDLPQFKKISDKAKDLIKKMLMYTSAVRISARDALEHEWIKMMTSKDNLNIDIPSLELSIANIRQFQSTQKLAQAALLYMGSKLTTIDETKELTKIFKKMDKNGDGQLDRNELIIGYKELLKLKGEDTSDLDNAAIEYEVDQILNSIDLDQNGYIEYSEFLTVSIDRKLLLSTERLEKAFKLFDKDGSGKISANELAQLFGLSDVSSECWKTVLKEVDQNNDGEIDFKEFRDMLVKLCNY

Each structure is given as a SMILES string. Values without a mark were called inactive. For some of these results: Results with a measured potency or affinity are listed apart. The source made the active and inactive calls. Unless noted, no rule for the calls is given here.

Chain of Plasmodium falciparum protein kinase 6 (PK6, PF3D7_1337100) (Q8IDW1 1-305): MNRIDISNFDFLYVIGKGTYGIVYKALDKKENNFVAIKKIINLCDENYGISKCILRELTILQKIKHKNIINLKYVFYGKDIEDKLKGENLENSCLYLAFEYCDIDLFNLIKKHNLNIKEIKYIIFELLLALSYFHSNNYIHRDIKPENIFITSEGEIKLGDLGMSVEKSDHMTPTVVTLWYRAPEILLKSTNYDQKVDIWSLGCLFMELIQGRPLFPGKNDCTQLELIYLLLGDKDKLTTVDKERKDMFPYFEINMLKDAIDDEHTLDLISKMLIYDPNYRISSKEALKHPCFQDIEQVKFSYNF

As a reminder, the inhibition is the relative decrease from the control value, in per cent. For `CCn1cc(CN2CCCC(C(=O)Nc3ccc(-c4nc5ccccc5[nH]4)cc3)C2)cn1` (stereo not given), the growth inhibition in assay [1] was 26%; in assay [4], 100% (active). The inhibition is 8% in assay [2] and -1% in assay [3]. The outcome in assay [5], in assay [6], in assay [7] and in assay [8] was inactive.
On to `Cc1ccc(-c2noc(COc3ccccc3C(=O)NC3CCCC3)n2)cc1`, for which the growth inhibition in assay [1] is 92% (active); in assay [4], 89% (active). The inhibition in assay [2] is 9%; in assay [3], -4%. Further, the result in assay [5], in assay [6], in assay [7] and in assay [8] was inactive.
As to `COc1ccc([N+](=O)[O-])cc1N(Cc1ccccc1-c1ccccc1)S(=O)(=O)c1ccc(C(F)(F)F)cc1[N+](=O)[O-]`, the growth inhibition was 92% (active) in assay [1] and 88% (active) in assay [4]. The figures for the inhibition in assay [2] and in assay [3] were 2% and -6%, respectively. Further, the result in assay [5], in assay [6], in assay [7] and in assay [8] was inactive.
As to `CCCc1cc(Cc2cnc(N)nc2N)cc(CCC)c1OCCCCC(=O)OCC`, the growth inhibition is -3% in assay [1] and 93% (active) in assay [4]. Also, the inhibition in assay [2] is 1%; in assay [3], 4%. Further, the outcome in assay [5], in assay [6], in assay [7] and in assay [8] was inactive.
For the compound `COc1ccc(OCCCN2CCN(CC(c3ccc(F)cc3)N3CCN(C(C)C)CC3)CC2)c2ccccc12` (stereo not given), the growth inhibition was 32% in assay [1] and 100% (active) in assay [4]. Further, the inhibition in assay [2] is 30%; in assay [3], -1%. Also, the result in assay [5], in assay [6], in assay [7] and in assay [8] was inactive.
With `NC(N)=Nc1ccc(OCCCCCOc2ccc(N=C(N)N)c(Cl)c2)cc1Cl`, the growth inhibition in assay [1] and in assay [4] was 92% (active) in each case. Besides, the inhibition in assay [2] was 18%; in assay [3] it was 6%. The outcome in assay [5], in assay [6], in assay [7] and in assay [8] was inactive.
Consider `CCCCN1C(=O)[C@H]2CC(=O)CC(C3CCCCC3)[C@H]2C1=O` (stereo not given in full), for which the results for the growth inhibition in assay [1] and in assay [4] were 1% and 97% (active), respectively. The inhibition in assay [2] was -1%; in assay [3] it was -5%. Moreover, the result in assay [5], in assay [6], in assay [7] and in assay [8] was inactive.
Regarding `CCN(CC)c1ccc(C(c2ccc(N(CC)CC)cc2)c2ccc([N+](=O)[O-])cc2)cc1`, the growth inhibition in assay [1] was 63% (active); in assay [4], 82% (active). For the same compound, the inhibition in assay [2] is 20%; in assay [3], 0%. Moreover, the result in assay [5], in assay [6], in assay [7] and in assay [8] was inactive.
On to `O=C(c1ccc([N+](=O)[O-])o1)N1CCN(c2nc3c(Cl)cccc3s2)CC1`, for which the growth inhibition is 87% (active) in assay [1] and 91% (active) in assay [4]. In addition, the results for the inhibition in assay [2] and in assay [3] were -12% and 6%, respectively. The outcome in assay [5], in assay [6], in assay [7] and in assay [8] was inactive.
For the compound `CC(C)c1cccc(OCC2CCN(c3ncc(C(=O)Nc4ccccc4)cc3Cl)CC2)c1`, the growth inhibition was 88% (active) in assay [1] and 89% (active) in assay [4]. Besides, the inhibition was 9% in assay [2] and -2% in assay [3]. Moreover, the outcome in assay [5], in assay [6], in assay [7] and in assay [8] was inactive.
With `Cn1c(/C=C/C(=O)NC2CCC(CCN3CCc4ccc(C#N)cc4CC3)CC2)cc2ccccc21` (stereo not given), the growth inhibition in assay [1] was 29%; in assay [4] it was 101% (active). Further, the values for the inhibition in assay [2] and in assay [3] were 15% and -1%, respectively. For the same compound, the outcome in assay [5], in assay [6], in assay [7] and in assay [8] was inactive.
As to `COc1ccc(Nc2ncc3c(-c4cccc(NC(=O)c5ccc(N)cc5)c4)c[nH]c3n2)cc1OC`, the figures for the growth inhibition in assay [1] and in assay [4] were 31% and 84% (active), respectively. Also, the results for the inhibition in assay [2] and in assay [3] were 83% (active) and -3%, respectively. Further, the result in assay [5], in assay [6], in assay [7] and in assay [8] was inactive.
Regarding `CC(C)CNCc1ccc(-c2ccccc2CN(C(=O)NCCc2ccccc2)C2CCN(Cc3ccccc3)CC2)cc1`, the growth inhibition in assay [1] was 94% (active); in assay [4], 98% (active). The inhibition is 89% (active) in assay [2] and 2% in assay [3]. The outcome in assay [5], in assay [6], in assay [7] and in assay [8] was inactive.
`O=C(/C=C/c1ccc(Cl)c(Cl)c1)NCCCCCN1CCC(NC(=O)c2cc(Cl)ccc2F)CC1`: the growth inhibition was 32% in assay [1] and 92% (active) in assay [4]. Also, the inhibition in assay [2] was 48%; in assay [3] it was 4%. For the same compound, the outcome in assay [5], in assay [6], in assay [7] and in assay [8] was inactive.
For the compound `O=C(Nc1ccc(-c2cccc(-c3nc4ccc(F)cc4[nH]3)c2)cc1)c1cnn2cccnc12`, the growth inhibition in assay [1] was 25%; in assay [4], 98% (active). In addition, the inhibition in assay [2] was 10%; in assay [3], -1%. For the same compound, the result in assay [5], in assay [6], in assay [7] and in assay [8] was inactive.
In the case of `COc1cccc(-c2cccc(-c3ccc(NC(=O)c4ccc([N+](=O)[O-])o4)cc3)n2)c1`, the growth inhibition in assay [1] was 94% (active); in assay [4], 97% (active). In addition, the values for the inhibition in assay [2] and in assay [3] were 98% (active) and 6%, respectively. Further, the result in assay [5], in assay [6], in assay [7] and in assay [8] was inactive.
On to `CC(C)CNCc1cccc(-c2cccc(CN(CCCN3CCN(C)CC3)C(=O)NC3CCCCC3)c2)c1`, for which the growth inhibition was 84% (active) in assay [1] and 100% (active) in assay [4]. For the same compound, the inhibition in assay [2] was 16%; in assay [3], 0%. Besides, the outcome in assay [5], in assay [6], in assay [7] and in assay [8] was inactive.
For `COc1ccccc1Oc1c(N(C)S(=O)(=O)c2ccc(C(C)C)cc2)nc(C(F)(F)F)nc1N(C)S(=O)(=O)c1ccc(C(C)C)cc1`, the growth inhibition in assay [1] was 98% (active); in assay [4], 94% (active). The inhibition in assay [2] is 4%; in assay [3] it was -6%. Moreover, the result in assay [5], in assay [6], in assay [7] and in assay [8] was inactive.
As to `CCN1CCC(N2CCC(C(=O)Nc3cccc(-c4cccc(Cl)c4)c3)CC2)CC1`, the growth inhibition was 82% (active) in assay [1] and 91% (active) in assay [4]. For the same compound, the inhibition in assay [2] was 54% (active); in assay [3], -1%. In addition, the outcome in assay [5], in assay [6], in assay [7] and in assay [8] was inactive.
For the compound `CCN1CCC(N(Cc2ccc(-c3ccc(C(F)(F)F)cc3)o2)C(=O)Cn2c(CCc3cccc(F)c3F)nc(=O)c3ccccc32)CC1`, the growth inhibition in assay [1] is 88% (active); in assay [4] it was 91% (active). Besides, the inhibition is 45% in assay [2] and -1% in assay [3]. Besides, the outcome in assay [5], in assay [6], in assay [7] and in assay [8] was inactive.

The values are drawn from PubChem BioAssay.
